Results on 63 compounds are retold here after PubChem BioAssay AID1376 (SRMLSC, 2008).

Each structure is given as a SMILES string. Screen size: about 220,000 compounds; about 530 (0.24%) were called active. Rule as the data show it: active = inhibition above about 13%; inconclusive = no clear call, values can overlap the other calls; inactive = below that. For the sample, actives were picked, then their nearest neighbours and some compounds at random. Measured potencies and affinities stand elsewhere.

By inhibition is commonly meant the drop in the measured response relative to a control, in per cent.

The target of the experiment is Bifunctional protein GlmU (Mycobacterium tuberculosis (strain ATCC 25618 / H37Rv)) (UniProt P9WMN3). Kind of experiment: inhibition of mycobacterial GlmU enzyme – biochemical, glucosamine-1-phosphate acetyltransferase (AID 1376).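 Also: 0% = complete reaction with vehicle and 100% = reaction without substrate.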 Conditions: M. tuberculosis GlmU acetyltransferase enzyme assay; active compounds read high;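 tested at 30 µM in the primary screen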.
Bifunctional protein GlmU (Mycobacterium tuberculosis (strain ATCC 25618 / H37Rv)), sequence (P9WMN3 whole entry, looked up): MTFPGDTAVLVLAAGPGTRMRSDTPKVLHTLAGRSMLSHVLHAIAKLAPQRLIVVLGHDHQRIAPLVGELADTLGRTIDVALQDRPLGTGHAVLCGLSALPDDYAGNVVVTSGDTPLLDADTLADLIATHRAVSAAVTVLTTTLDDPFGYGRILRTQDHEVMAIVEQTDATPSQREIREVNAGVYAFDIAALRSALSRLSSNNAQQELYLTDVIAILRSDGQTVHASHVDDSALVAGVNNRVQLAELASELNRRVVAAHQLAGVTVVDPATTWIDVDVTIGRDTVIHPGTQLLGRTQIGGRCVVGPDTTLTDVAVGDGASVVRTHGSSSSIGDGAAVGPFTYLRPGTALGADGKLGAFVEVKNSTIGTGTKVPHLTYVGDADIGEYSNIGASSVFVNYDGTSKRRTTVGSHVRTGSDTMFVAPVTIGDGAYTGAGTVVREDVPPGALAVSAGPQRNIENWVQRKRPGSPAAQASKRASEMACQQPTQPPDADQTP
With `N#Cc1c(N2CCCCC2)nc(N)c2c(N)nc(SCC(=O)O)cc12`, the inhibition is 13.1% (active).

Regarding `CC1CC(C)(C)NC(=S)N1CCCC(=O)Nc1ccc2c(c1)OCCO2` (stereo not drawn), the inhibition is -3.18% (inactive).

As for `O=[N+]([O-])c1ccc(N2CCNCC2)cc1Sc1nc2ccccc2[nH]1`, the inhibition was -3.78% (inactive).

As to `CCCCC1(C)OC(=O)C(=Cc2ccc(-c3ccc(Cl)c(C(=O)O)c3)o2)C(=O)O1` (stereo not drawn), the inhibition was 0.45% (inactive).

Turning to `O=C(CC1Sc2ccccc2NC1=O)Nc1cccc(-c2nnc3n2CCCCC3)c1` (stereo not drawn), the inhibition was 14.3% (active).

Turning to `N=C1/C(=C\c2ccc(SCc3ccco3)o2)C(=O)N=C2SC=NN12`, the inhibition is 8.44% (inactive).

Turning to `CCCc1ccc(C(=O)NNC(=O)c2ccc(Cl)cc2)cc1`, the inhibition was 17.1% (active).

For `COC(=O)c1ccc(S(=O)(=O)NCc2ccccn2)n1C`, the inhibition is -0.35% (inactive).

In the case of `Cc1nnc(SCC(=O)N(C)CC(=O)Nc2ccc(F)cc2)n1Cc1ccccc1`, the inhibition was -4.08% (inactive).

As for `Cc1ccc(/C(O)=C2\C(=O)C(=O)N(CC(C)O)C2c2ccccn2)cc1` (stereo not drawn), the inhibition is -0.84% (inactive).

For `CCCNCc1cc(Br)ccc1OCC(=O)NCCc1ccccc1`, the inhibition is 0.38% (inactive).

Turning to `Nc1nc(=S)c2ncn(C3OC(CO)C(O)C3O)c2[nH]1` (stereo not drawn), the inhibition was 20.9% (active).

With `Oc1c(Cl)cc(Cl)cc1C=Nc1ccc(Br)cc1`, the inhibition is 5.27% (inactive).

As for `CCOC(=O)/C(C#N)=C/Nc1cc(C(=O)OCC)cc2c(OC)c(OC)ccc12`, the inhibition is 26.4% (active).

`CCS(=O)(=O)c1c([N+](=O)[O-])ncn1C`: the inhibition was 5.34% (inactive).

Take `Cc1cc([N+](=O)[O-])ccc1N=Nc1c(N)[nH]n(-c2ccccc2)c1=O`: the inhibition was -3.05% (inactive).

For the compound `O=C1/C(=C\c2ccco2)SC(=S)N1c1ccccc1`, the inhibition is 8% (inactive).

Regarding `CC(C)CCn1c(=O)c2ccccc2n2c(CN3CCCC3)nnc12`, the inhibition is -3.44% (inactive).

Regarding `Cc1cccc(C)c1NC(=S)N/N=C1\CC2CC=CC12` (stereo not drawn), the inhibition was 14.2% (active).

`CCc1ccccc1Nc1nc(N)nc(COC(=O)c2cccn2C)n1`: the inhibition was 13.1% (active).

As for `O=C1CN=C(c2ccc(Cl)cc2)c2oc3ccccc3c2N1`, the inhibition was 2.87% (inactive).

For the compound `O=[N+]([O-])c1cccnc1N1CCCCC1`, the inhibition is 13.3% (active).

Turning to `CCn1c(Cl)c(C=O)s/c1=N\S(=O)(=O)c1ccccc1`, the inhibition is 5.14% (inactive).

As to `O=C1C(=Cc2ccco2)C(=O)c2ccccc21`, the inhibition is 8.37% (inactive).

Turning to `Nc1ccc(S(=O)(=O)N2CCCC2)cc1Cl`, the inhibition was 0.44% (inactive).

Turning to `CCCCn1c(SCC(=O)N2CCCCC2C)nc2cc(S(N)(=O)=O)ccc21` (stereo not drawn), the inhibition is -1.4% (inactive).

With `Cc1cc(C(=O)CS(=O)(=O)c2ccccc2)cc(C)c1OC(=O)N(C)C`, the inhibition is 0.59% (inactive).

In the case of `COc1ccc(-c2c3c(=O)n(C)c(=O)n(C)c3cn2-c2ccccc2)cc1`, the inhibition is -0.39% (inactive).

On to `Cc1ccc(C)c(NCc2ccccc2CO)c1`, for which the inhibition was -3.27% (inactive).

For `C=CCc1cc(/C=C/c2nc(O)c([N+](=O)[O-])c(=O)[nH]2)cc(OC)c1O`, the inhibition is 14.5% (active).

Turning to `COC(=O)Cc1ccc(NC(=S)NCCO)cc1`, the inhibition is -2% (inactive).

With `COCCNC(=O)COC(=O)c1[nH]c(C)c(C(C)=O)c1C`, the inhibition is -0.47% (inactive).

Take `Cc1cccc(NC(=S)NNC(=O)c2csc3c2CCCC3)c1`: the inhibition is 13% (active).

As for `CCCOc1ccc(C2NC(=O)NC2=O)cc1` (stereo not drawn), the inhibition is 1.13% (inactive).

Turning to `CC(=O)Nc1ccc(C(=O)NNC(=O)c2cc([N+](=O)[O-])cc([N+](=O)[O-])c2)cc1`, the inhibition is 2.49% (inactive).

For `Cc1ncc(S(=O)(=O)c2ccccc2)c(-c2ccccc2Cl)n1`, the inhibition is 4.86% (inactive).

As to `COc1ccc(CN2CCOCC2)c(C)c1C`, the inhibition is -2.85% (inactive).

Turning to `N#Cc1c(N2CCCC2)nc(N)c2c(N)nc(N3CCCC3)cc12`, the inhibition is -6.67% (inactive).

For `CC(Cc1ccsc1)NC(=O)CCc1nnc(COc2ccccc2)o1` (stereo not drawn), the inhibition was -0.64% (inactive).

In the case of `Cn1nc(-c2ccccc2)c(CN2CCN(c3ncccn3)CC2)c1Cl`, the inhibition was -1.97% (inactive).

As to `COc1cccc(Nc2ccccc2C(=O)O)c1`, the inhibition is -2.96% (inactive).

Regarding `O=C(NCC(c1cccnc1)N1CCN(c2ccccc2F)CC1)OCc1ccccc1` (stereo not drawn), the inhibition is -3.82% (inactive).

Take `O=c1[nH]c(CSc2ncc(C(F)(F)F)cc2Cl)nc2cc(C(F)(F)F)ccc12`: the inhibition was -1.09% (inactive).

On to `CC1CN(c2ccc([N+](=O)[O-])c(NCCOc3ccccc3)c2)CCN1` (stereo not drawn), for which the inhibition is 1.45% (inactive).

On to `COc1cc(C2C=C(c3cccs3)Nc3ncnn32)cc(OC)c1OC` (stereo not drawn), for which the inhibition is -2.57% (inactive).

With `Oc1ccc(N=Nc2ccc(Br)cc2)c(O)c1`, the inhibition is 7.96% (inactive).

Consider `Cc1ccc(C2=CSC3=NS(=O)(=O)CCN23)cc1C`, for which the inhibition is -2.13% (inactive).

Turning to `CC(=O)Nc1ccc(NC(=O)COC(=O)[C@@H](NC(=O)c2ccc(F)cc2)C(C)C)cc1`, the inhibition was -1.53% (inactive).

For `Cn1c(=O)c(C(=O)Nc2ncccc2O)c(O)c2ccccc21`, the inhibition is 2.25% (inactive).

On to `COC(=O)c1ccccc1NC(=O)N1CCN(c2ccccc2)CC1`, for which the inhibition was -3.35% (inactive).

As for `CC(C)C1Oc2cc3oc(=O)ccc3cc2C1=O` (stereo not drawn), the inhibition was 0.4% (inactive).

Regarding `O=C(CSc1ccccn1)N/N=C/c1cc([N+](=O)[O-])ccc1O`, the inhibition is 4.16% (inactive).

For the compound `CC1=NOC(=O)/C1=C\c1ccc(-c2ccc(Cl)c(C(=O)O)c2)o1`, the inhibition is 19.4% (inactive).

Regarding `COc1ccc(F)cc1S(=O)(=O)Nc1ccc2c(c1)OCO2`, the inhibition was 14.9% (active).

With `O=C1NC(=O)N(c2ccc(Cl)cc2)C(=O)/C1=C\c1ccc(Sc2nc3ccccc3[nH]2)o1`, the inhibition was 12.5% (inactive).

Regarding `N#Cc1ccc2ccn(CC(=O)NC3CCCCCC3)c2c1`, the inhibition is 6.23% (inactive).

In the case of `N#C/C(=C\c1ccc([N+](=O)[O-])o1)c1nc2ccccc2[nH]1`, the inhibition is -6.95% (inactive).

On to `CC12CCC(C(=O)NCc3ccccc3Cl)(OC1=O)C2(C)C` (stereo not drawn), for which the inhibition was 0.28% (inactive).

As to `O=C(CN1C(=O)CCC1=O)NNc1ccc2ccccc2c1`, the inhibition is -8.95% (inactive).

On to `CC(C)CNc1c(N)c(=O)oc2ccccc12`, for which the inhibition was -2.95% (inactive).

As for `O=C(NC1CCCCC1)c1cc(Cl)nc2ccccc12`, the inhibition is 1.21% (inactive).

Regarding `CCCSC1=N/C(=C\c2ccsc2)C(=O)S1`, the inhibition was -1.15% (inactive).

Consider `Cc1sc(NC(=O)c2ccco2)nc1-c1ccc2c(c1)CC(C)N2C(=O)C1CC1` (stereo not drawn), for which the inhibition was 3.65% (inactive).
